Measured values taken from PubChem BioAssay (NCI).
This is part of a sample that, as a whole, favours compounds with a hit. Of some 79,000 tested, about 15% had one in any assay. Values without a mark were called inactive. Active and inactive are the calls of the source. No stated cut-off is given here; in the data, active means growth inhibition above about 70%; inactive means the rest. Where a SMILES comes first, the peptide text is derived from it. [ ]: non-standard residue; d: D form. The star is where a group is joined. ξ: configuration not given here. Cbz = O=C(OCc1ccccc1)*; ξNva = CCCC(N)C(=O)O

Columns and labels:
[1] = NCI Yeast Anticancer Drug Screen. Data for the rad50 strain (AID 155);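 further: 0% = growth of vehicle-only cultures of the same strain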; conditions: S. cerevisiae rad50 strain growth inhibition; at 50.0 µM; stronger effect = higher value
Procedure, shortened: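 Relative growth inhibition (compound vs vehicle) was measured in yeast with a defined repair-gene alteration.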

[2] = NCI Yeast Anticancer Drug Screen. Data for the mec2-1 strain (AID 157); conditions: S. cerevisiae mec2-1 strain, at 50.0 µM, stronger effect = higher value
Procedure, shortened: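 Vehicle-treated cultures served as reference for growth inhibition of compound-exposed mec2-1 yeast.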

[3] = NCI Yeast Anticancer Drug Screen. Data for the sgs1 mgt1 strain (AID 161);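 further: 0% = growth of cultures given vehicle only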; conditions: S. cerevisiae sgs1 mgt1 strain, at 50.0 µM, stronger effect = higher value
Procedure, shortened: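 Test agents were incubated with a DNA-repair-mutant yeast strain. Growth was then read and compared against vehicle-treated controls.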

[4] = NCI Yeast Anticancer Drug Screen. Data for the cln2 rad14 strain (AID 165);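 further: 0% = growth equal to vehicle treated cultures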; conditions: S. cerevisiae cln2 rad14 strain, at 50.0 µM, stronger effect = higher value
Procedure, shortened: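 Each compound was tested on cln2 rad14 yeast. Inhibition of growth was calculated against vehicle-exposed controls.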

[5] = NCI Yeast Anticancer Drug Screen. Data for the bub3 strain (AID 167); conditions: S. cerevisiae bub3 mutant strain, at 50.0 µM, stronger effect = higher value
Procedure, shortened: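 Screening used yeast with an engineered genetic alteration affecting cell cycle control. Compound-exposed cultures were compared with vehicle cultures, and reduced growth was taken as inhibition.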

[6] = NCI Yeast Anticancer Drug Screen. Data for the mlh1 rad18 strain (AID 175); conditions: S. cerevisiae mlh1 rad18 strain growth inhibition; at 50.0 µM; stronger effect = higher value
Procedure, shortened: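 Vehicle-treated cultures served as the reference for growth inhibition in a yeast strain carrying DNA damage repair alterations exposed to each compound.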

## CN1C(C)(C)CC(CN2c3ccccc3Sc3ccccc32)C1(C)C (configuration not stated)
[1]
  growth inhibition: 34.2%
[2]
  growth inhibition: 6.8%
[3]
  growth inhibition: 37.9%
[4]
  growth inhibition: -19.3%
[5]
  growth inhibition: 27.9%
[6]
  growth inhibition: 45.2%

## CCCS(=O)(=O)CCC(=O)c1ccccc1
[1]
  growth inhibition: -4%
[2]
  growth inhibition: -7.9%
[3]
  growth inhibition: -9%
[4]
  growth inhibition: -13.8%
[5]
  growth inhibition: 0.85%
[6]
  growth inhibition: 2.7%

## O=C1C=CC(=Nc2ccc(OC(=O)c3ccccc3)cc2)C=C1
[1]
  growth inhibition: 9.9%
[2]
  growth inhibition: -4.95%
[3]
  growth inhibition: 1.45%
[4]
  growth inhibition: -35%
[5]
  growth inhibition: -3.8%
[6]
  growth inhibition: 9.35%

## CCOc1cc2c(cc1Cc1ccc3c(c1)OCO3)OCO2
[1]
  growth inhibition: -8.15%
[2]
  growth inhibition: -11.8%
[3]
  growth inhibition: -5.6%
[4]
  growth inhibition: -12.1%
[5]
  growth inhibition: 4.35%
[6]
  growth inhibition: 1.3%

## C[N+](C)(C)CCOC(=O)c1ccccc1CCl
[1]
  growth inhibition: 19.8%
[2]
  growth inhibition: 8.35%
[3]
  growth inhibition: 31.6%
[4]
  growth inhibition: 50.1%
[5]
  growth inhibition: 97.3% (active)
[6]
  growth inhibition: -17.1%

## O=S(=O)(c1ccc(Cl)cc1)c1ccccc1C1=NCCN1
[1]
  growth inhibition: -37.8%
[2]
  growth inhibition: -44.9%
[3]
  growth inhibition: -5.7%
[4]
  growth inhibition: 6.3%
[5]
  growth inhibition: -43.8%
[6]
  growth inhibition: -23.8%

## CC(=O)OC/C=C(\C)CCC=C(C)C
[1]
  growth inhibition: -21.6%
[2]
  growth inhibition: -23.4%
[3]
  growth inhibition: -12.2%
[4]
  growth inhibition: -6.65%
[5]
  growth inhibition: -0.55%
[6]
  growth inhibition: -5.15%

## NC(CSc1nc2ccccn2c1[N+](=O)[O-])C(=O)O (configuration not stated)
[1]
  growth inhibition: -26.1%
[2]
  growth inhibition: -40.8%
[3]
  growth inhibition: -30.1%
[4]
  growth inhibition: 5.25%
[5]
  growth inhibition: 8.25%
[6]
  growth inhibition: -18%

## CCOC(=O)C(CO)C1CCCC1 (configuration not stated)
[1]
  growth inhibition: 10.3%
[2]
  growth inhibition: -2.65%
[3]
  growth inhibition: 7.9%
[4]
  growth inhibition: -5.4%
[5]
  growth inhibition: 5.05%
[6]
  growth inhibition: 2.75%

## CC(C)Oc1ccc(C(=O)O)cc1
[1]
  growth inhibition: 23.6%
[2]
  growth inhibition: 5.05%
[3]
  growth inhibition: 4.75%
[4]
  growth inhibition: -0.15%
[5]
  growth inhibition: -19.1%
[6]
  growth inhibition: 14.1%

## CCCCCCC(=O)OC(C)CC(C)C (configuration not stated)
[1]
  growth inhibition: 6.25%
[2]
  growth inhibition: 2.75%
[3]
  growth inhibition: -0.75%
[4]
  growth inhibition: -11.2%
[5]
  growth inhibition: -3.7%
[6]
  growth inhibition: 24.2%

## Cc1ccc(S(=O)(=O)N2CCSCCSCCSCCSCC2)cc1
[1]
  growth inhibition: -1.3%
[2]
  growth inhibition: -0.1%
[3]
  growth inhibition: 7.1%
[4]
  growth inhibition: 10.6%
[5]
  growth inhibition: -8.9%
[6]
  growth inhibition: -39.1%

## Cc1nc2ccc(N)cc2[nH]c1=O
[1]
  growth inhibition: 16.9%
[2]
  growth inhibition: 7%
[3]
  growth inhibition: 12.8%
[4]
  growth inhibition: 14.5%
[5]
  growth inhibition: 6.5%
[6]
  growth inhibition: 25.3%

## CCOC(=O)NN(C(=O)OCC)c1c(NC)n(C)c(=O)n(C)c1=O
[1]
  growth inhibition: -23.4%
[2]
  growth inhibition: 7.1%
[3]
  growth inhibition: -7.7%
[4]
  growth inhibition: -23.8%
[5]
  growth inhibition: 11.1%
[6]
  growth inhibition: 13.3%

## CC1=CC(=O)/C(=C/n2c(=S)sc3ccccc32)C(=O)O1
[1]
  growth inhibition: -27.4%
[2]
  growth inhibition: 7.1%
[3]
  growth inhibition: 27.9%
[4]
  growth inhibition: 23%
[5]
  growth inhibition: -29.9%
[6]
  growth inhibition: 14.6%

## CC(=O)Nc1c(Cl)cccc1[N+](=O)[O-]
[1]
  growth inhibition: -25.1%
[2]
  growth inhibition: -18.8%
[3]
  growth inhibition: -4.75%
[4]
  growth inhibition: -26.4%
[5]
  growth inhibition: -5.8%
[6]
  growth inhibition: 5.85%

## CC(C)CCC[C@@H](C)[C@H]1CC[C@H]2[C@@H]3CC[C@H]4CC5(C[C@]4(C)[C@H]3CC[C@]12C)Nc1ccccc1S5 (some centres not stated)
[1]
  growth inhibition: -8.05%
[2]
  growth inhibition: -19.9%
[3]
  growth inhibition: -6.2%
[4]
  growth inhibition: 4.55%
[5]
  growth inhibition: -25.9%
[6]
  growth inhibition: -40.7%

## CCCC(NC(=O)OCc1ccccc1)C(=O)NCC(=O)O (configuration not stated) (Cbz-[ξNva]-Gly-OH)
[1]
  growth inhibition: 24.6%
[2]
  growth inhibition: 7.2%
[3]
  growth inhibition: 6.05%
[4]
  growth inhibition: 23.4%
[5]
  growth inhibition: 8.7%
[6]
  growth inhibition: 8.55%

## Cc1ccc2c(c1)C(c1ccccc1)(c1ccccc1)OC2
[1]
  growth inhibition: 8.65%
[2]
  growth inhibition: 41.4%
[3]
  growth inhibition: 9.45%
[4]
  growth inhibition: -10.8%
[5]
  growth inhibition: 10.4%
[6]
  growth inhibition: 13.6%

## [O-][n+]1cscc1-c1nc2ccccc2[nH]1
[1]
  growth inhibition: 7.45%
[2]
  growth inhibition: -13.2%
[3]
  growth inhibition: -2.95%
[4]
  growth inhibition: 10.2%
[5]
  growth inhibition: -7.8%
[6]
  growth inhibition: -7.5%

## COc1cc(OC)c(NC(=O)Nc2ccc([N+](=O)[O-])cc2OC)cc1Cl
[1]
  growth inhibition: -21.6%
[2]
  growth inhibition: -17.6%
[3]
  growth inhibition: -7.15%
[4]
  growth inhibition: -49.1%
[5]
  growth inhibition: 1.25%
[6]
  growth inhibition: -7.2%

## CCSC(N)=Nc1ccccc1 (tested in a mixture with another compound)
[1]
  growth inhibition: 13.2%
[2]
  growth inhibition: 9.5%
[3]
  growth inhibition: 21.8%
[4]
  growth inhibition: 13.3%
[5]
  growth inhibition: 12.1%
[6]
  growth inhibition: 18.1%

## CC#Cc1c(C#CC)c(OC)c2c(c1OC)C(=O)c1ccccc1C2=O
[1]
  growth inhibition: -20.9%
[2]
  growth inhibition: -29.3%
[3]
  growth inhibition: -26.2%
[4]
  growth inhibition: 3.3%
[5]
  growth inhibition: -8.2%
[6]
  growth inhibition: -25.1%

## [Mn+2].[Mn+2].c1ccc2c(c1)-c1nc-2nc2[n-]c(nc3nc(nc4[n-]c(n1)c1ccccc41)-c1ccccc1-3)c1cc3c4nc5nc(nc6[n-]c(nc7nc(nc([n-]4)c3cc21)-c1ccccc1-7)c1ccccc61)-c1ccccc1-5
[1]
  growth inhibition: 15.4%
[2]
  growth inhibition: -0.9%
[3]
  growth inhibition: -8.75%
[4]
  growth inhibition: -21.2%
[5]
  growth inhibition: 0.4%
[6]
  growth inhibition: 21.8%

## CCCOc1ncnc2nc[nH]c12
[1]
  growth inhibition: 7.3%
[2]
  growth inhibition: -6.05%
[3]
  growth inhibition: 1.55%
[4]
  growth inhibition: -6.4%
[5]
  growth inhibition: 5.3%
[6]
  growth inhibition: 19.7%

## CC(=O)SCCCCl
[1]
  growth inhibition: -9.25%
[2]
  growth inhibition: 2.1%
[3]
  growth inhibition: 11.2%
[4]
  growth inhibition: -1.25%
[5]
  growth inhibition: 8.25%
[6]
  growth inhibition: -11.3%

## CC(C#N)NC(=O)NC(C)C(N)=O (configuration not stated)
[1]
  growth inhibition: 3.85%
[2]
  growth inhibition: 6.3%
[3]
  growth inhibition: -5%
[4]
  growth inhibition: -48.3%
[5]
  growth inhibition: 8.2%
[6]
  growth inhibition: -27.7%

## CCCCCCC(C)Oc1ccccc1Cl (configuration not stated)
[1]
  growth inhibition: 5.35%
[2]
  growth inhibition: -11.5%
[3]
  growth inhibition: 7.9%
[4]
  growth inhibition: -23.9%
[5]
  growth inhibition: 6.4%
[6]
  growth inhibition: -20.6%

## COc1ccc(CC[n+]2cccc(/C(=N/O)c3ccccc3)c2)cc1OC
[1]
  growth inhibition: 46.9%
[2]
  growth inhibition: -8.3%
[3]
  growth inhibition: 25.2%
[4]
  growth inhibition: 2.7%
[5]
  growth inhibition: 8.25%
[6]
  growth inhibition: 6.35%

## CCc1cccc(C(C)CC)c1N=C(NC(=O)c1ccccc1C(=O)NC(=Nc1c(CC)cccc1C(C)CC)SC)SC (configuration not stated)
[1]
  growth inhibition: -0.7%
[2]
  growth inhibition: -3.15%
[3]
  growth inhibition: 5.3%
[4]
  growth inhibition: 6.3%
[5]
  growth inhibition: 15.1%
[6]
  growth inhibition: -5.15%

## O=C(COc1ccc(Cl)c(Cl)c1)NCc1ccc(Cl)cc1
[1]
  growth inhibition: 7.35%
[2]
  growth inhibition: 13.2%
[3]
  growth inhibition: 0.1%
[4]
  growth inhibition: 5.3%
[5]
  growth inhibition: 29.3%
[6]
  growth inhibition: 49.5%

## O=CNC(Cc1ccccc1)c1ccc(OCc2ccccc2)cc1 (configuration not stated)
[1]
  growth inhibition: 0.75%
[2]
  growth inhibition: 5%
[3]
  growth inhibition: 1.55%
[4]
  growth inhibition: 31.1%
[5]
  growth inhibition: 31.6%
[6]
  growth inhibition: 16.9%

## COc1ccc(OC)c2c1ccc1c(C)c3ccccc3c(C)c12
[1]
  growth inhibition: 12.2%
[2]
  growth inhibition: -1.1%
[3]
  growth inhibition: 14.2%
[4]
  growth inhibition: 6.8%
[5]
  growth inhibition: 34.1%
[6]
  growth inhibition: 26.2%

## COC(=O)C(C#N)=C(C)C
[1]
  growth inhibition: 2.3%
[2]
  growth inhibition: -23.6%
[3]
  growth inhibition: 16.9%
[4]
  growth inhibition: 19.9%
[5]
  growth inhibition: 0.05%
[6]
  growth inhibition: 7.95%

## CCOc1ccc2nc(NC(=O)CC(C)=O)sc2c1
[1]
  growth inhibition: -17.6%
[2]
  growth inhibition: -22%
[3]
  growth inhibition: -4.3%
[4]
  growth inhibition: 7.6%
[5]
  growth inhibition: -17.9%
[6]
  growth inhibition: 7.35%

## CC12CCC(NC(=O)C3CCCN3C(=O)OCc3ccccc3)CC1CCC1C2CCC2(C)C(NC(=O)C3CCCN3C(=O)OCc3ccccc3)CCC12 (configuration not stated)
[1]
  growth inhibition: -4.3%
[2]
  growth inhibition: 4.15%
[3]
  growth inhibition: -19.4%
[4]
  growth inhibition: -46%
[5]
  growth inhibition: -5.35%
[6]
  growth inhibition: -3.2%

## COC(=O)c1cc(-c2ccc3ccccc3c2)[nH]c(=O)c1C#N
[1]
  growth inhibition: 34.4%
[2]
  growth inhibition: 35.2%
[3]
  growth inhibition: 65.6%
[4]
  growth inhibition: 46.9%
[5]
  growth inhibition: 23.2%
[6]
  growth inhibition: 67.3%
